# Screening results (PubChem)
# D1 potentiator: Potentiators of Human D1 Dopamine Receptor: qHTS; 360,000 tested, 0.036% active; HEK293 TREx D1 cells, calcium flux, dopamine EC20 potentiation; D(1A) dopamine receptor (Homo sapiens), P21728; potentiation, % at 10 µM; in the data active = potentiation above about 30%; also: 0% is about no effect
# Target sequence (P21728 whole entry, looked up): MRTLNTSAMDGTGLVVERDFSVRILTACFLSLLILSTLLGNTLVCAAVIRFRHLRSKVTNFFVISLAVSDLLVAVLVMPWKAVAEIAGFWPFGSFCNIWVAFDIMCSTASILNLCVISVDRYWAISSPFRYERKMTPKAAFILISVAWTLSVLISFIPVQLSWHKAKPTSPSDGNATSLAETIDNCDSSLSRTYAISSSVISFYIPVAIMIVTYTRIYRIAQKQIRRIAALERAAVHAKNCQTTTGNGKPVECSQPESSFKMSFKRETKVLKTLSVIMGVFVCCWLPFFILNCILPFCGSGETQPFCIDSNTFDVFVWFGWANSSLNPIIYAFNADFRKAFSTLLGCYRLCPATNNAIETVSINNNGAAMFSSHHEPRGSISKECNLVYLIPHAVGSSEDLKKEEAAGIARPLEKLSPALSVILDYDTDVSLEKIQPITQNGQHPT
# TRHR PAM: qHTS for Small Molecule Agonists and Allosteric Enhancers of Human TRH Receptor: Primary Screen for Enhancers | AID 493056, 2011 | 360,000 tested, 0.66% active | Thyrotropin-releasing hormone receptor (Homo sapiens), P34981 | TRHR cells, fluo-8 calcium fluorescence, EC20 TRH enhancement | enhancement, % at 2 µM; in the data active = enhancement above about 30%; also: 0% is about no effect
#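 Enhancer read-out: after compound pinning and an initial kinetic agonist-mode read, an EC20 of TRH (10 nM final) was injected and fluo-8 calcium signal (Ex 480/Em 530) followed at 1 s/cycle for 100 cycles in TRHR-expressing cells.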
# TRHR ag: qHTS for Small Molecule Agonists and Allosteric Enhancers of Human TRH Receptor: Primary Screen for Agonists; AID 493084, 2011; Thyrotropin-releasing hormone receptor (Homo sapiens), P34981; TRHR cells, calcium flux fluo-8, FDSS agonist mode; 360,000 tested, 0.18% active; activation, % at 2 µM; also: 0% is about no effect
#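 Steps: seed TRHR cells overnight; add fluo-8 no-wash Ca dye, RT 30 min–1.5 h; record 10 s baseline; pin-transfer compounds; monitor fluorescence 1 cycle/s for the agonist window. Calcium increases flag candidate agonists.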
# D1 ag: Allosteric Agonists of the Human D1 Dopamine Receptor: qHTS | D(1A) dopamine receptor (Homo sapiens), P21728 | 360,000 tested, 1% active | activation, % at 2 µM | HEK293 T-REx D1 cells, calcium flux, agonist mode; also: 0% is about no effect
#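 Inducible HEK293 T-REx D1 cells, force-coupled to calcium signalling, were plated at 4000 cells/well with tetracycline and held overnight at 30 C. After no-wash calcium dye loading, compound-evoked calcium rise over 180 s flagged agonists.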
# D1 antag: Antagonist of Human D 1 Dopamine Receptor: qHTS; HEK293 TREx D1 cells, calcium flux, dopamine EC80; hits give low values; activity change, negative = inhibition, % at 10 µM; 360,000 tested, 3.2% active; AID 504652, 2011; in the data active = activity change below about -30%; also: % is scaled to controls: 0 for no effect and ±100 for the full control effect
#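 Kinetic fluorescence of a calcium dye serves as the read-out. D1-expressing Hek293 Trex cells, induced overnight at 30 C, are exposed to compound for 180 s before an EC80 dopamine addition, then read 180 s further.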
# Active calls of the source: *; / = not tested or not shown. A selection: hits, their analogues and other compounds. The true share with any hit is near 4.7%. Rule as the data show it, unless noted: active = activation above about 30%; inactive = the rest.
SMILES,D1 potentiator,TRHR PAM,TRHR ag,D1 ag,D1 antag
CCC(C)NC(=O)CSc1nc2cc(S(=O)(=O)N3CCOCC3)ccc2n1CC (configuration not stated),1,1,0,-1,-32*
COc1cc(C(=O)Oc2ccccc2)ccc1OCc1c(C)noc1C,-9,5,1,5,-37*
COc1ccc(CN2CCN(C(=O)c3cccnc3)CC2)cc1Br,-5,-3,0,1,-34*
COc1ccc2c(c1)c(=O)c(C(=O)c1ccc(C)c(C)c1)cn2CC(=O)Nc1ccc2c(c1)OCCO2,4,1,0,2,-13
CCN(CC)C(=O)C1=C(C)Nc2nc3ccccc3n2C1c1ccc(Br)cc1 (configuration not stated),2,-9,2,-2,-5
COc1ccccc1CNC(=O)c1sc2nc3n(c(=O)c2c1C)CCC3,-4,-4,0,0,4
O=C(Nc1cccc(Cl)c1)OCCOc1ccccc1,-5,-3,0,8,-31*
CCc1c(C)c2ccc(OCC(=O)OC)cc2oc1=O,-4,-2,0,5,6
COc1ccc2c(Cl)c(C(=O)N/N=C/c3ccc4c(c3)OCO4)sc2c1,-7,8,1,3,13
CCCOC(=O)c1cccc(Nc2nc(CCC)cc(=O)[nH]2)c1,-1,0,6,14,-21
O=C(Cc1ccccc1[N+](=O)[O-])OCC(=O)c1c[nH]c2ccccc12,-5,1,0,2,-38*
CC1CCN(S(=O)(=O)c2cc(C(=O)NC3(C)CCS(=O)(=O)C3)ccc2Br)CC1 (configuration not stated),/,-1,0,1,1
Cc1ccc(NC(=O)CSc2nccn2Cc2ccco2)cc1Cl,-5,35*,-1,4,3
CCC1CCCCN1S(=O)(=O)c1ccc(C(=O)Nc2nnc(C3CC3)o2)cc1 (configuration not stated),0,-1,-1,1,-17
O=C(C1CCC(=O)N(C2CC2)C1)N1CCN(c2cccc(Cl)c2)CC1 (configuration not stated),2,-2,0,3,9
CCOC(=O)c1cc(C#N)c(SC)nc1C,0,1,-2,1,2
CC1CCc2c(sc(NC(=O)CSc3ncnc4c3cnn4-c3ccccc3Cl)c2C#N)C1 (configuration not stated),-1,12,1,1,-39*
Cc1cc(C(F)(F)F)c(C#N)c(SCC(=O)Nc2nc3ccccc3s2)n1,17,-14,17,64*,5
COC(=O)c1cc(CNC(=O)c2ccc(S(=O)(=O)N(C)c3ccccc3)cc2)ccc1OC,-21,-20,0,1,-68*
CCOC(=O)C(=CNc1ccc(Cl)cn1)C(=O)OCC,0,5,-1,1,-40*
COc1ccc(-c2oc(=O)c3cc(OC)c(OC)cc3c2/C=C/c2cccc([N+](=O)[O-])c2)cc1,-4,8,0,-2,/
Cc1cc(C)cc(NC(=O)OCCN2CCN(Cc3ccccc3)CCC2=O)c1,-6,-4,0,-4,-32*
Cc1cc(C)cc(Cn2ncc3c4sc(C)cc4n(C)c3c2=O)c1,0,8,-2,2,-6
CCC(/C=N/NC(=O)c1ccccc1F)CC,-9,-1,0,4,-37*
CCCc1cc(=O)[nH]c(-n2[nH]c3c(c2=O)CCCC3)n1,1,0,0,67*,-6
SMILES,D1 potentiator,TRHR PAM,TRHR ag,D1 ag,D1 antag
Cc1noc(C)c1S(=O)(=O)Nc1cccc(CO)c1,-5,0,0,3,-31*
COc1ccc(OC)c2c1C(=O)c1ccccc1C2=O,0,-4,35*,31*,-1
COc1ccc2c(C)cc(C)nc2n1,0,3,1,0,-33*
Cc1cccc(OCC(=O)NCC(=O)N/N=C/c2cc(Br)cc(Br)c2O)c1,3,4,1,3,-26
C/C(=N\NC(=O)c1cccc(S(=O)(=O)N2CCCC2)c1)c1ccc(F)cc1,-3,8,1,2,0
O=C(CNC(=O)c1ccccc1)OC(CCc1ccccc1)C(=O)Nc1cc(C(F)(F)F)ccc1Cl (configuration not stated),-6,-17,2,8,-37*
CCN1CCN(c2cc(=O)n(C3CCCCC3)c(=O)[nH]2)CC1,-3,34*,0,1,-9
O=C(NCc1ccccn1)c1n[nH]c2ccccc12,0,39*,0,2,0
Oc1c(C=Nc2ccc(Cl)cn2)sc2ccccc12,0,-2,11,26,-9
COc1cc(C(CC(=O)N2CCOCC2)c2c(OC)cc(OC)c3ccc(=O)oc23)cc(OC)c1OC (configuration not stated),6,-1,0,2,1
CC1Cc2ccccc2N1C(=O)COC(=O)CCc1nc2ccccc2c(=O)[nH]1 (configuration not stated),-2,2,0,0,-3
CC(C)(C)c1ccc(/C=C2\Oc3cc(O)ccc3C2=O)cc1,-3,-5,15,11,-46*
COC(=O)c1cc(NC(=O)Nc2ccccc2)ccc1Cl,-5,-2,1,41*,-54*
Cc1sc2ncnc(NC3CCN(Cc4ccccc4)CC3)c2c1C,-16,0,0,8,-53*
Cc1ccc(OCC(=O)O/N=C(\N)c2ccccn2)cc1C,-8,-2,0,8,-44*
COc1cccc(Cn2c(=O)n(-c3cccc(Cl)c3)c(=O)c3c4c(sc32)CN(C(C)=O)CC4)c1,-5,4,1,2,-25
COc1ccc(NC(=O)Cn2cc(C(=O)c3ccccc3)c(=O)c3cc(OC)ccc32)c(OC)c1,-1,1,0,-1,1
N#CC1=C(S)N(c2ccc(F)cc2)C(c2ccco2)NC1=O (configuration not stated),-4,5,0,4,-2
